Screening results (PubChem)
This is a sample that favours compounds with a hit; in the whole collection about 3.5% have one here.
Mcl1-Bid inh – Mcl-1/Bid interaction inhibition; Q07820; TR-FRET Mcl-1/Bid-Dy647 peptide binding, 1536-well; inhibition, % at 21.7 µM; 220,000 compounds, 0.97% hits;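 active means compounds that cut the binding signal by more than half at the single screening dose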;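 further: His-tagged Mcl-1 with europium anti-His antibody binding Bid BH3 peptide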
Hck-Nef inh – human Hck-Nef kinase inhibition; P08631; Recombinant Hck-YEEI plus Nef, Z-Lyte FRET kinase assay; inhibition, % at 20 µM; 220,000 compounds, 0.68% hits; AID 463187;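 active means Hck-Nef kinase inhibition above about 50%, limit read from the data; inactive means inhibition below that limit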
Target sequence (P08631 whole entry, looked up): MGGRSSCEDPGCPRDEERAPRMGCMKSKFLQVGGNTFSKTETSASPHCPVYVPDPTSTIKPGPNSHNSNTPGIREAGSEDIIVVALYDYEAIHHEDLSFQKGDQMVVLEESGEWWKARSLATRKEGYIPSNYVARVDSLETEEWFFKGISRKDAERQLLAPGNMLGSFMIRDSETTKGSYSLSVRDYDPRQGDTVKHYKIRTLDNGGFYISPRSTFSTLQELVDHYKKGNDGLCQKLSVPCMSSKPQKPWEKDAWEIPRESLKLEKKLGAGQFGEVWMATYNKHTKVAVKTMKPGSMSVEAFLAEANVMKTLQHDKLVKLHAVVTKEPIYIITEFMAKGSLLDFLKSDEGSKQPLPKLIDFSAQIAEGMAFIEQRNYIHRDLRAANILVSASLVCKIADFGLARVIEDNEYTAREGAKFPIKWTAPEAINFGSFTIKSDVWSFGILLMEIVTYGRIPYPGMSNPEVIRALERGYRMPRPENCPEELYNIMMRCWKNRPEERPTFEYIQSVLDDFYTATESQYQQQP
14-3-3 Bad inh – disrupts binding of bovine 14-3-3 zeta to phospho-Bad peptide; P63103; TR-FRET 14-3-3zeta/Dy647-pBad peptide displacement, 1 h; inhibition, % at 21.7 µM; 220,000 compounds, 0.71% hits;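 active means inhibition above about 70%, limit read from the data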
Mcl1 Noxa PPI – Mcl-1/Noxa interaction inhibition | AID 1022 | Q07820 | inhibition, % at 21.7 µM | TR-FRET Mcl-1/Noxa peptide binding, 2 h | 220,000 compounds, 1.5% hits;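 active means compounds that cut the protein-peptide binding signal by more than 50% relative to plate controls in a single-dose test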;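 further: His-tagged Mcl-1 with rhodamine Noxa BH3 peptide and terbium anti-His antibody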
Bim-Mcl-1 – inhibitors of Bim-Mcl-1 interaction, human | Q07820 | Bead-based flow cytometry, Bim peptide-Mcl-1 binding | inhibition, % at 10 µM | 190,000 compounds, 0.1% hits; in the data active means inhibition above about 40%
eIF4E 4G PPI – eIF4E/eIF4G interaction inhibition in translation initiation; P63073+Q04637; TR-FRET eIF4E-eIF4GI(517-606) binding, 2 h; inhibition, % at 21.7 µM; 220,000 compounds, 0.37% hits; AID 782;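 active means inhibition above about 30%, limit read from the data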
Hits are given with their value; i = inactive; nt = no result shown.

SMILES | Mcl1-Bid inh | Hck-Nef inh | 14-3-3 Bad inh | Mcl1 Noxa PPI | Bim-Mcl-1 | eIF4E 4G PPI
COC(=O)C(O)(c1c[nH]c2ccccc12)C(F)(F)F (configuration not stated) | i | i | i | i | i | i
O=C(c1ccc2nc3ccc(Cl)cc3c(=O)n2c1)N1CCC2(CC1)OCCO2 | nt | i | nt | nt | nt | nt
Cc1cccc(N2CCN(CCc3ccccc3)CC2)c1C | i | i | i | i | i | i
COC(=O)C1=Nc2ccccc2/C1=C\c1c(O)n(-c2ccc(OC)cc2)c(=O)[nH]c1=O | i | i | i | 53 | i | i
COC(=O)C1=Nc2ccccc2/C1=C\c1c(O)n(-c2ccc(Br)cc2)c(=O)[nH]c1=O | i | i | i | 77 | i | i
CC(C(=O)c1c[nH]c2ccccc12)N1CCc2ccccc2C1 (configuration not stated) | i | i | i | i | i | i
O=C(NC(Cc1cnc[nH]1)C(=O)O)c1ccccc1 (configuration not stated) | i | i | i | i | i | i
CN(C)c1ccc(NC(=O)CN2C(=O)CN=C(c3ccccc3)c3cc(Cl)ccc32)cc1 | i | i | i | 78 | i | i
CCCC(=O)NC(Oc1ccc(Cl)cc1Cl)C(Cl)(Cl)Cl (configuration not stated) | i | i | 88 | i | i | i
Cn1c(O)c(C=NC2CCN(Cc3ccccc3)CC2)c(=O)[nH]c1=O | i | i | i | i | nt | 80
COc1ccc(Br)cc1CN1CCN(C(=O)Cc2ccccc2)CC1 | i | i | 86 | i | i | i
c1ccc(-c2ccc(-c3n(-c4ccccn4)c4ccccc4[n+]3-c3ccccn3)cc2)cc1 | i | i | i | 87 | i | i
COc1ccc(Cn2c(N)c(C(=O)NCc3ccco3)c3nc4ccccc4nc32)cc1 | i | i | i | 71 | i | i
CN(C)C(Cc1ccc(Cl)cc1)C(=O)c1ccccc1 (configuration not stated) | i | i | i | i | i | i
COc1ccccc1N1C(=O)NC(=O)/C(=C/c2ccc([N+](=O)[O-])s2)C1=O | i | i | i | i | nt | i
O=c1[nH]c(=O)n(-c2ccccc2)c(O)c1/C=C1/C(c2ccccc2)=Nc2ccccc21 | i | i | i | i | i | i
COc1cc(/C=C/[N+](=O)[O-])ccc1O | i | i | i | 51 | i | i
CCOC(=O)c1c(NC(=O)C(c2ccccc2)c2ccccc2)sc2c1C1CCN2CC1 | i | i | 79 | i | i | i
CCOC(=O)C1=C(N)Oc2cc(C)oc(=O)c2C12C(=O)N1c3c(cccc32)C(C)CC1(C)C (configuration not stated) | i | i | 70 | i | i | i
CC(NCc1ccc(Cl)c(Cl)c1)C(O)c1ccccc1 (configuration not stated) | i | i | i | i | i | i
O=C(CCl)Nc1nccs1 | i | i | i | i | nt | i
CN[C@@H]1C[C@@H](c2ccc(Cl)c(Cl)c2)c2ccccc21 | i | nt | i | i | i | 99
CCC(C)N1C(=O)NC(=O)C2(Cc3c(ccc4ccccc34)N(C)C2)C1=O (configuration not stated) | i | i | i | 59 | i | i
CCOC(=O)C1=C(N)Oc2cc(C)oc(=O)c2C12C(=O)N1c3c(cc(OC)cc32)C(C)=CC1(C)C (configuration not stated) | i | i | i | nt | i | i
COc1ccc(CC(=O)N2CCN(C)CC2)cc1 | i | i | i | i | i | i
SMILES | Mcl1-Bid inh | Hck-Nef inh | 14-3-3 Bad inh | Mcl1 Noxa PPI | Bim-Mcl-1 | eIF4E 4G PPI
O=C(CN1CCN(c2ccccc2F)CC1)Nc1cccnc1Cl | i | i | i | i | i | i
Cn1c(O)c(C=NCCCCCCCCCCC(=O)O)c(=O)n(C)c1=O | i | i | i | i | nt | i
O=[N+]([O-])c1cc(S(=O)(=O)c2ccc(O)c([N+](=O)[O-])c2)ccc1O | i | i | i | 85 | i | i
COc1ccc(OC)c(-n2c(O)c(/C=C3\C(C)=Nc4ccccc43)c(=O)[nH]c2=O)c1 | i | i | i | i | nt | i
COc1ccc(CN2C(=O)NC(=O)/C(=C/c3ccc([N+](=O)[O-])s3)C2=O)cc1 | i | i | i | 65 | nt | i
O=P(N[C@@H](c1ccccc1)[C@@H]1C[C@H]1CO)(c1ccccc1)c1ccccc1 | i | i | i | i | i | i
CCC(=NCCc1c[nH]c2ccccc12)c1c(O)n(C)c(=O)n(C)c1=O | i | i | i | i | i | i
Clc1ccccc1CN1CCN(c2ccccc2)CC1 | i | i | 83 | i | i | i
CCCc1nc2ccc(Br)cc2c(=O)n1-c1ccc([N+](=O)[O-])c(C(F)(F)F)c1 | i | i | i | i | i | i
NC(=O)CN1CCCC1=O | i | i | i | i | i | i
O=c1[nH]c(=O)n(C2CCCCCC2)c(O)c1C=NC1CCN(Cc2ccccc2)CC1 | i | i | i | i | i | i
NP(=O)(OCC(F)(F)F)Oc1ccc(Cl)cc1 (configuration not stated) | i | i | i | i | i | i
COc1ccc(CN2CCN(C(=O)Cc3ccccc3)CC2)c(OC)c1 | i | i | i | i | i | i
Cc1ccc(N2CCN(CCc3ccccc3)CC2)cc1 | i | i | 83 | i | i | i
O=C1NC(=O)N(Cc2ccc(F)cc2)C(=O)/C1=C\c1ccc([N+](=O)[O-])s1 | i | i | i | 93 | nt | i
CN(C)C(Cc1ccccc1)C(=O)c1cccs1 (configuration not stated) | i | i | i | i | 48 | i
C/C(=N\N1CCCCCC1)c1c(O)n(C2CCCCC2)c(=O)[nH]c1=O | i | i | i | i | nt | 45
CN(C)c1ccc(CN2CC=C(c3ccc(F)cc3)CC2)cc1 | i | i | 73 | i | i | i
CC(C)N1C(=O)/C(=C/C=C/c2ccco2)C(=O)N(Cc2ccco2)C1=O | i | i | i | i | i | i
Nc1c(C(=O)NCc2ccco2)c2nc3ccccc3nc2n1Cc1ccccc1 | i | i | i | i | i | i
C=CCn1c(O)c(/C(C)=N/N2CCCCCC2)c(=O)[nH]c1=O | i | i | i | i | nt | i
CCCC(=O)NC(Oc1ccc(OC)cc1)C(Cl)(Cl)Cl (configuration not stated) | i | i | i | i | i | i
COP(=O)(OC)C1(Nc2ccc(C)cc2)CCCCC1 | i | i | i | i | i | i
CCN1C(=O)C(=C/C=C/c2ccco2)C(=O)N(CC)C1=S | i | i | i | 73 | i | i
CCC(C)N1CCN(C(=O)Cc2ccccc2)CC1 (configuration not stated) | i | i | 80 | i | i | i
CCCC(=O)NC(Oc1ccccc1Cl)C(Cl)(Cl)Cl (configuration not stated) | i | i | 77 | i | i | i
CCOC(=O)c1cc(C(O)(C(=O)OC)C(F)(F)F)c(/N=C/N(C)C)o1 (configuration not stated) | i | i | i | 86 | i | i
COc1ccc(CC(=O)N2CCN(C)CC2)cc1OC | i | i | 73 | i | i | i
